{
  "source": "the supplement of paper PMC10941209",
  "note": "A number with no mark means an inactive call.",
  "data": [
    {"tested_on": "Toxoplasma gondii RH 2F1 tachyzoites (intracellular in HFF)", "experiment": "parasite survival relative to DMSO control; higher = less antiparasitic activity, active = 20 or less", "details": "1 µM; 72 h", "in_short": "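Intracellular Toxoplasma gondii RH-2F1 tachyzoites, which express β-galactosidase, were grown in HFF cells (5 × 10^3 cells/well, 96-well plates) infected with 5 × 10^3 parasites in D2 medium for 3 h, then treated with compound at 1 μM for 72 h at 37°C in 5% CO2. Cells were lysed for 15 min, then CPRG was added and absorbance read at 570 nm after 30 min. Survival is the signal as a percentage of DMSO-treated infected controls, from 2 or more biological replicates.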", "values": [
      {"smiles": "NCCCc1ccccc1C(=O)Nc1ncc([N+](=O)O)s1", "parasite survival": "47.9%"},
      {"smiles": "CC(C)Cn1c(=O)n(C)c(=O)c2c(-c3cncn3C)n(Cc3cccc4ccccc34)nc21", "parasite survival": "68.5%"},
      {"smiles": "CC(C)(C)c1cccc(-c2nc3cc(C(=N)N)ccc3[nH]2)c1O", "parasite survival": "50.5%"},
      {"smiles": "O=C(c1nc2c(C(F)(F)F)cc(C3CC3)cn2c1Cl)N1CCN([C@H]2CC[C@H](O)CC2)C(=O)C1", "parasite survival": "21.1%"},
      {"smiles": "CC(C)(C)c1cc(CCC(=O)N2CCC2)cc(C(C)(C)C)c1O", "parasite survival": "52.9%"},
      {"smiles": "Nc1nc2c(Cc3cccnc3)c[nH]c2c(=O)[nH]1", "parasite survival": "72.8%"},
      {"smiles": "CCC(CC)[C@H](NC(C)=O)[C@@H]1[C@H](O)[C@@H](C(=O)O)C[C@H]1NC(=N)N", "parasite survival": "69.6%"},
      {"smiles": "CC[C@H](NC(=O)[C@H](C)NC)C(=O)N1C[C@@H](O)C[C@H]1Cc1c(-c2[nH]c3cc(F)ccc3c2C[C@@H]2C[C@H](O)CN2C(=O)[C@H](CC)NC(=O)[C@H](C)NC)[nH]c2cc(F)ccc12", "parasite survival": "8.15% (active)"},
      {"smiles": "COc1ccc(NS(=O)(=O)c2ccc(Cl)s2)cn1", "parasite survival": "45.1%"},
      {"smiles": "CCC(C)(C)c1ccc(CC(C)CN2C[C@@H](C)O[C@@H](C)C2)cc1", "note": "(stereo not given in full)", "parasite survival": "35.1%"},
      {"smiles": "CCOC(=O)N[C@@H]1CC[C@@H]2[C@@H](C1)C[C@H]1C(=O)O[C@H](C)[C@H]1[C@H]2/C=C/c1ccc(-c2cccc(F)c2)cn1", "parasite survival": "23%"},
      {"smiles": "Nc1nc2c(ncn2COCCO)c(=O)[nH]1", "parasite survival": "67.4%"},
      {"smiles": "Fc1ccc2c(/C=C/c3cccnc3)c[nH]c2c1", "parasite survival": "29.1%"},
      {"smiles": "COc1cc(C(C)(C)CCCC(C)C)cc(OC)c1OC", "parasite survival": "36.9%"},
      {"smiles": "COc1cc(Cc2cc(N)nc(N)n2)cc(OC)c1OC", "parasite survival": "31%"},
      {"smiles": "CN1CCN(c2ccc3[nH]c(-c4ccc5[nH]c(-c6ccc(O)cc6)nc5c4)nc3c2)CC1", "parasite survival": "35.3%"},
      {"smiles": "N=C(N)c1ccc(COc2ccc(Cl)cc2)cc1", "parasite survival": "54.6%"},
      {"smiles": "O=C(O)C(Cc1c[nH]c2ccccc12)N1C(=O)c2ccccc2C1=O", "note": "(stereo not given)", "parasite survival": "46.6%"},
      {"smiles": "Cc1cccc(C)c1C(=O)Nc1nc(-c2ccccn2)cc2ccccc12", "parasite survival": "4.42% (active)"},
      {"smiles": "CC[C@H]1OC(=O)[C@H](C)[C@@H](O[C@H]2C[C@@](C)(OC)[C@@H](O)[C@H](C)O2)[C@H](C)[C@@H](O[C@@H]2O[C@H](C)C[C@H](N(C)C)[C@H]2O)[C@](C)(O)C[C@@H](C)C(=O)[C@H](C)[C@@H](O)[C@]1(C)O", "parasite survival": "13.9% (active)"},
      {"smiles": "CC(C)(C)OC(=O)NCc1ccc(C(=O)N[C@H]2CCOC2=O)cc1", "parasite survival": "35%"},
      {"smiles": "CC(=O)Oc1ccccc1C(=O)Nc1ncc([N+](=O)[O-])s1", "parasite survival": "75.8%"},
      {"smiles": "CC1(C)CC(NC(=O)C(=O)Nc2ccc(Cl)cc2)CC(C)(C)N1", "parasite survival": "69.9%"},
      {"smiles": "O=C(NO)C1(CS(=O)(=O)c2ccc(Oc3ccc(Cl)cc3)cc2)CCOCC1", "parasite survival": "66%"},
      {"smiles": "NC(=O)c1c(N)sc2c1CCCCC2", "parasite survival": "48.8%"},
      {"smiles": "C[C@@H](NC(=O)c1cccc(-c2cnc(-c3cc4ccccc4cn3)[nH]2)c1)c1ccc(F)cc1", "parasite survival": "11.6% (active)"},
      {"smiles": "CCCCc1ccc(-c2nc(C)c(C(=O)OC)s2)cc1", "parasite survival": "64%"},
      {"smiles": "O=C(O)/C=C/C=C/c1cccc(Oc2cc(Cl)cc(Cl)c2)c1", "parasite survival": "36.2%"},
      {"smiles": "Fc1ccc(-n2cc(Cn3c(-c4cccc(F)c4)nc4ccccc43)nn2)cc1", "parasite survival": "50.1%"},
      {"smiles": "COC(=O)Nc1nc2c(C)cccc2[nH]1", "parasite survival": "36.4%"},
      {"smiles": "COc1ccc(C[C@@H](C)[C@@H](C)Cc2ccc(OC)c(OC)c2)cc1OC", "parasite survival": "77.7%"},
      {"smiles": "COc1ccc(SC(=O)N[C@H](CCC(=O)O)C(=O)O)cc1", "parasite survival": "56.2%"},
      {"smiles": "O=C(NC(=O)N1CCCc2ccccc21)c1cccc(Cl)c1", "parasite survival": "28.3%"},
      {"smiles": "Oc1ccc2[nH]c(-c3ccccc3)nc2c1", "parasite survival": "66.2%"},
      {"smiles": "O=C1NC(=S)N/C1=C\\c1cc(Br)cc(Br)c1O", "parasite survival": "71.6%"},
      {"smiles": "FC(F)(F)Oc1ccc(Nc2ccc3cccc(Cl)c3n2)cc1", "parasite survival": "41.4%"},
      {"smiles": "O=c1oc2ccc(Br)cc2cc1CSc1ncc[nH]1", "parasite survival": "63.6%"},
      {"smiles": "O=C(NCc1ccc2c3c(cccc13)C(=O)N2)c1cccs1", "parasite survival": "75.5%"},
      {"smiles": "CNc1nc(=O)[nH]cc1F", "parasite survival": "60.5%"},
      {"smiles": "FC(F)(F)c1cc(C(F)(F)F)c2ccc3nc(-c4nnco4)cn3c2n1", "parasite survival": "77.8%"}
    ]}
  ]
}
